Bioassay records (PubChem)
GDH-TPI counter – counter-screen for M. tuberculosis FBA inhibitors: GDH-TPI coupled enzymes; GDH-TPI coupled enzyme counterscreen, NADH absorbance; inhibition, % at 4.8 µM; 360,000 compounds, 1.2% hits; AID 588335;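 also: 0% = DMSO wells and 100% = wells lacking the enzyme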
Mtb FBA inh – inhibitors of M. tuberculosis fructose-bisphosphate aldolase | 360,000 compounds, 2.3% hits | purified M. tuberculosis FBA, fluorescence read-out | inhibition, % at 1 µM | P9WQA3; in the data active = inhibition above about 27%;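 also: 0% = vehicle and 100% = reference inhibitor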
Target sequence (P9WQA3 whole entry, looked up): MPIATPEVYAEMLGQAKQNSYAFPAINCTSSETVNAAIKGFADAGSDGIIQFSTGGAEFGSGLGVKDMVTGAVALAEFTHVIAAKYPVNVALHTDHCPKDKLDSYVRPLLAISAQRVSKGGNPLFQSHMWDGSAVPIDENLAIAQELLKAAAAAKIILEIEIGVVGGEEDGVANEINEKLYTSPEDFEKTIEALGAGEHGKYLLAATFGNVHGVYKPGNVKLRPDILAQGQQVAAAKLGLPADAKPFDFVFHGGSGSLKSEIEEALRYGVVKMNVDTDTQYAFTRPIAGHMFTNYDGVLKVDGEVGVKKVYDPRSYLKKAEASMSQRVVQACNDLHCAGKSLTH
CCHFV vOTU inh – CCHFV vOTU protease inhibition | Pep-AMC fluorescence | inhibition, % at 11.5 µM | 370,000 compounds, 0.55% hits; also: 0% = vehicle wells with enzyme and 100% = no enzyme wells
BH1578 lux ind – quorum light induction in luxS cqsA deficient V. cholerae. V. cholerae BH1578 lux reporter, luminescence, 6 h. activation, % at 18.7 µM. 350,000 compounds, 0.16% hits; in the data active = activation mostly above about 9.7%, no sharp cut-off
An asterisk follows results filed as active; i = inactive; nt = no result shown; + = active, no number. Shown are actives, neighbours in structure and some others; about 3.9% of the full set was active somewhere. Rule as the data show it, unless noted: active = inhibition above about 30%; inactive = the rest.

SMILES | GDH-TPI counter | Mtb FBA inh | CCHFV vOTU inh | BH1578 lux ind
O=C(CSc1nnnn1-c1ccccc1)c1ccc(O)cc1O | 42* | -8 | 29 | 0
CCc1cc(=O)oc2cc(OCC(=O)N3CCC(C(N)=O)CC3)ccc12 | 12 | 23 | -10 | 0
COc1ccc(NC(=O)c2ccc3c(c2)OCCO3)cc1OC | 1 | 2 | -12 | 0
CC(SCc1cc(=O)n2c([nH]c3ccccc32)c1C#N)C(=O)O (stereo not drawn) | -3 | 21 | 3 | 1
O=S1(=O)c2ccc(N3CCCC3)cc2Oc2ccccc2CN1Cc1cn(Cc2ccc(F)cc2)nn1 | nt | nt | 7 | nt
COc1cccc(C(=O)C2CCCN(Cc3ccccn3)C2)c1 (stereo not drawn) | 11 | -1 | 8 | -1
CCCCC(C(=O)NC(C)c1ccccc1)C(=O)NC(C)c1ccccc1 (stereo not drawn) | 3 | 1 | -6 | -13
O=C(c1ccc(O)cc1)c1ccc(O)cc1O | 35* | 1 | 7 | i
CC1CC(=O)C2=C(C1)Nc1nc3ccccc3n1C2c1cccnc1 (stereo not drawn) | 14 | 165* | -195 | i
Cc1cc(-c2ccccc2)nc2cc(C(=O)N(Cc3ccccc3)Cc3ccccc3)nn12 | -5 | 11 | 11 | -12
COc1ccc(CNC(=O)c2cnc3scc(C)n3c2=O)cc1 | 29 | 12 | -12 | 0
O=C1/C(=C\c2ccc(Br)cc2)SC(=S)N1NS(=O)(=O)c1ccccc1 | -3 | -1 | -7 | i
CCCc1ccc(-c2cc(NC(=O)Cc3c(C)[nH]c4ccccc34)ccc2Nc2cccnc2)cc1 | nt | nt | 12 | nt
O=C(NCc1ccc(C(F)(F)F)cc1)c1cccc2c(-c3cccnc3)coc12 | -2 | 0 | 14 | 0
O=C(NCCC(=O)N1CCCCCCC1)c1ccc(Br)cc1 | -10 | 0 | 9 | -1
Fc1ccc(-n2c(-c3ccco3)n[nH]c2=S)cc1 | -11 | 1 | -5 | 0
Nc1nn(-c2ccccc2)nc1C(=O)OCc1ccccc1 | 6 | 177* | -73 | -2
COC(=O)c1ccc(-c2ncc[nH]2)cc1 | 3 | + | -43 | 0
COc1ccccc1/C=C/C=N/NC(=O)c1cc(-c2ccco2)[nH]n1 | 32* | -1 | 0 | 0
Cc1nc2nc(Cc3ccccc3)nn2c(C)c1Cl | 9 | 1 | -4 | -7
CC(=O)OC[C@@H]1CN(Cc2ccccc2)C[C@H](n2ccc3c(N)ncnc32)O1 | 8 | 0 | -9 | 0
COc1ccc(-c2c(NC(=O)c3ccco3)oc3ccccc3c2=O)cc1 | 40* | 1 | 11 | i
Clc1cccc(/C(Cc2nc3ccccc3[nH]2)=N\Nc2ccccc2)c1 | 12 | -3 | -7 | 0
CC(=O)Nc1cnc(-c2cc(C)c(O)c(C)c2)cn1 | 32* | 0 | 5 | -1
Cc1cccn2c(=O)c3cc(C(=O)NCCc4ccccc4)c(=N)n(CC4CCCO4)c3nc12 (stereo not drawn) | 1 | 119* | -87 | 0
SMILES | GDH-TPI counter | Mtb FBA inh | CCHFV vOTU inh | BH1578 lux ind
CC(C)CN(C(=O)COC(=O)CCN1C(=O)c2ccccc2C1=O)C1CCS(=O)(=O)C1 (stereo not drawn) | -5 | -11 | -10 | i
Cn1c(NC(=O)/C=C/c2ccccc2)cc(=O)n(C)c1=O | 62* | -1 | 12 | 0
Cc1ccccc1-c1ccc(C=Nc2c(C)n(C)n(-c3ccccc3)c2=O)o1 | 33* | -11 | 18 | i
CCCS(=O)(=O)NC(=O)C1(C)CCN(C(=O)c2cccc(C)c2C)C1 (stereo not drawn) | 12 | 3 | 4 | -1
Cc1c(/C=N/Nc2nc3ccccc3[nH]2)c2ccccc2n1C | 32* | 1 | -1 | i
COCCN1C(=O)C(=O)/C(=C(/O)c2ccc(S(=O)(=O)N3CCOCC3)cc2)C1c1ccc(O)cc1 (stereo not drawn) | 33* | -3 | 15 | i
CCO/C=C1/C(=O)N(c2ccc(OC)cc2)C(=O)c2ccccc21 | -1 | 12 | 7 | -1
COc1ccc(-c2nn(C)c3sc(C(=O)NCc4ccco4)cc23)cc1OC | 9 | -1 | 2 | -8
COc1ccc(N(CCC#N)C(=O)/C(C#N)=C\c2cccs2)cc1 | 37* | 1 | -2 | 0
CC(C)(OC1OC(CO)C(O)C(O)C1O)[C@H]1Oc2ccc3ccc(=O)oc3c2[C@H]1O (stereo partly drawn) | 28 | 117* | -32 | 1
COc1ccc(/C=N/Nc2cc(C)nc(-n3nc(C)cc3C)n2)c(OC)c1 | 37* | 0 | 7 | 3
CCc1ccc(C2C(C#N)=C(N)SC(N)=C2C#N)cc1 | 31* | 7 | -2 | i
COC(=O)c1cc2c(-c3ccccc3)cc3ccccn3c-2c1C(=O)OC | 35* | -4 | 7 | -1
NS(=O)(=O)c1ccc(NC(=S)NNC(=O)c2ccc(Br)o2)cc1 | 33* | 1 | 16 | i
COCCN1C=C(C(=O)OC)C(c2ccc3c(c2)OCO3)C(C(=O)OC)=C1 | 12 | 14 | -19 | 0
O=C1C2CC=CCC2C(=O)N1c1ccc(NCCc2cccc(F)c2)c([N+](=O)[O-])c1 (stereo not drawn) | -6 | -3 | -3 | i
O=C(Nc1nc(-c2ccccn2)cs1)c1ccc(Cl)s1 | 36* | 4 | -3 | 0
Cc1noc(/C=C/N(C)C)c1S(=O)(=O)N1CCCC(C(=O)Nc2ccc(F)cc2F)C1 (stereo not drawn) | 39* | -6 | 19 | -2
COc1ccc(C(=O)OC(C)CN2CCOCC2)cc1 (stereo not drawn) | -11 | 1 | 1 | -2
COc1ccccc1N=c1oc2cc(O)ccc2cc1C(=O)NCC1CCCO1 (stereo not drawn) | 23 | + | -219 | -1
O=C(NCc1ccccc1)c1cccc2c(-c3ccc(F)c(F)c3)coc12 | -7 | -3 | nt | 0
CN(Cc1ccccc1)C1=CC(=[N+]2CCCCC2)CC(C)(C)C1 | 68* | -1 | 0 | 0
COc1ccc(-n2ccc(=O)c(C(=O)Nc3ccc(S(=O)(=O)Nc4nccs4)cc3)n2)cc1 | 40* | 2 | 28 | 0
O=C(/C=C/Nc1ccccc1)c1ccccc1 | 17 | -2 | 29 | nt
CCC(C(=O)NCc1ccco1)N(C(=O)CNS(=O)(=O)c1ccccc1)c1ccc(F)cc1 (stereo not drawn) | -3 | 0 | 12 | 0
SMILES | GDH-TPI counter | Mtb FBA inh | CCHFV vOTU inh | BH1578 lux ind
COc1cccc(CN(C)Cc2cc(=O)oc3cc(O)c(Cl)cc23)c1 | 9 | 164* | -103 | i
O=S(=O)(c1ccc(-c2cn3ccccc3n2)cc1)N1CCOCC1 | -6 | + | -128 | i
Cc1cccc(N=C/C(C(=O)C(F)(F)F)=C(\O)c2ccco2)c1 | 11 | 1 | 6 | 0
O=c1cc(NCc2ccco2)c2ccccc2o1 | -10 | 3 | -1 | 26*
CCOC(=O)N1CCN(C(=O)COc2ccc3ccccc3c2Br)CC1 | 3 | 2 | 4 | i
Cc1ccc(-n2nc(C)c3c(C)c(CCC(=O)NCCCOC(C)C)c(C)nc32)cc1 | 10 | 25 | -2 | 0
Cc1c(O)ccc2c(CC(=O)N[C@@H](Cc3ccccc3)C(=O)O)cc(=O)oc12 | 15 | 165* | -286 | 1
O=C1C2C3CCC(O3)C2C(=O)N1c1cc(OCC(F)F)cc([N+](=O)[O-])c1 (stereo not drawn) | 3 | 3 | -3 | i
COc1ccc(-c2ccc(C(=O)NCc3ccc(N(C)C)cc3)c3occc23)c(C)c1 | 1 | 0 | 20 | 0
